Experimental data from PubChem BioAssay.
Unmarked numbers belong to inactive results. For some assays here: Measured potencies and affinities stand elsewhere. Active and inactive are the calls of the source. Unless noted, how the calls were made is not given here.

Key:
[1] = antimalarial activity against Dd2 strain (AID 2302;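 active means growth inhibition above 50% at the single 2 µM test dose, taken to imply half-maximal potency below 2 µM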;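 further: 0% = DMSO untreated growth and 100% = chloroquine plus artemisinin killed control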); settings: P. falciparum Dd2 in RBCs, LDH growth readout, 72 h; at 2 µM; active compounds read high
[2] = HepG2 cytotoxicity, primary screen, cytotoxicity control for P. falciparum antimalarial project, cell-based, ATP luminescence (AID 2303;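 active means inhibition above 50%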;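 further: 0% = DMSO wells and 100% = digitonin-killed cells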); settings: HepG2 viability, 24-48 h, at 10 µM, active compounds read high
[3] = biological target: L-lactate dehydrogenase (Plasmodium falciparum (isolate CDC / Honduras)) (UniProt Q27743); test: PfLDH activity inhibition – cell lysate, 3D7 strain, counter-screen for P. falciparum growth inhibition project (AID 2304);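 further: 0% = vehicle and 100% = reference inhibitor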; settings: P. falciparum 3D7 crude extract, LDH APAD/NBT absorbance; at 2 µM; active compounds read high
L-lactate dehydrogenase (Plasmodium falciparum (isolate CDC / Honduras)), sequence (Q27743 whole entry, looked up): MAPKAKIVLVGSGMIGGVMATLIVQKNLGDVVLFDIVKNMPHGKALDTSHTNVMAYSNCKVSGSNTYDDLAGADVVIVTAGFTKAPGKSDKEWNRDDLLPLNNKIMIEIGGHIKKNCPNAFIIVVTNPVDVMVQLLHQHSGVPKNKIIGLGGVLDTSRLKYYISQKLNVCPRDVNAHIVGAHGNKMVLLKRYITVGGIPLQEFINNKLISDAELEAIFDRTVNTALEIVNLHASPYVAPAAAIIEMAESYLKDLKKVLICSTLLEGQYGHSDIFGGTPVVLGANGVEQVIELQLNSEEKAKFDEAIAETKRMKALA

[4] = inhibition of 3D7 malaria parasite growth – strain 3D7 (AID 2306);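 further: 0% = DMSO wells and 100% = chloroquine plus artemisinin control wells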; settings: P. falciparum 3D7 erythrocytic growth, LDH absorbance, 72 h; at 2 µM; active compounds read high
[5] = biological target: Calcium-dependent protein kinase 1 (Plasmodium falciparum (isolate 3D7)) (UniProt P62344); test: PfCDPK1 kinase inhibitors, biochemical, TCAMS library (AID 1159585; cut-off not given, nearly all actives have IC50 up to about 0.98 µM;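 further: inhibitors leave more ATP so luminescence rises with inhibition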); settings: recombinant PfCDPK1, Kinase-Glo ATP depletion luminescence
Calcium-dependent protein kinase 1 (Plasmodium falciparum (isolate 3D7)), sequence (P62344 whole entry, looked up): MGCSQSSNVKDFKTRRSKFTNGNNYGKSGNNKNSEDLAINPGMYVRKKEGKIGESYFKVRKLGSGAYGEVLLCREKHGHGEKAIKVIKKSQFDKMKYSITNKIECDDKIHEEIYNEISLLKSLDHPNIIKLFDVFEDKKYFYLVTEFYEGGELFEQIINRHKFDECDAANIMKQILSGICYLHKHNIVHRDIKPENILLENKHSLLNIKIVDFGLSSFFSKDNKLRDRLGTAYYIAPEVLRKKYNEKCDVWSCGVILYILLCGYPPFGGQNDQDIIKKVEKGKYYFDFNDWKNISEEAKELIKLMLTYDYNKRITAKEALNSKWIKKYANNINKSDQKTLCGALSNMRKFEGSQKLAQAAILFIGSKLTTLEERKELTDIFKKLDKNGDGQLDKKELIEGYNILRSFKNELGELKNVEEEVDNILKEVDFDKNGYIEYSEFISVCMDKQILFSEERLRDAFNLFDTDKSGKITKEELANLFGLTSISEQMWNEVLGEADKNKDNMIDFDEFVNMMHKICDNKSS

[6] = biological target: Plasmodium falciparum protein kinase 6 (PK6, PF3D7_1337100) (UniProt Q8IDW1); test: PfPK6 kinase inhibitors, biochemical, TCAMS library (AID 1159586); settings: recombinant PfPK6, Kinase-Glo ATP depletion luminescence
Plasmodium falciparum protein kinase 6 (PK6, PF3D7_1337100), sequence (Q8IDW1 1-305): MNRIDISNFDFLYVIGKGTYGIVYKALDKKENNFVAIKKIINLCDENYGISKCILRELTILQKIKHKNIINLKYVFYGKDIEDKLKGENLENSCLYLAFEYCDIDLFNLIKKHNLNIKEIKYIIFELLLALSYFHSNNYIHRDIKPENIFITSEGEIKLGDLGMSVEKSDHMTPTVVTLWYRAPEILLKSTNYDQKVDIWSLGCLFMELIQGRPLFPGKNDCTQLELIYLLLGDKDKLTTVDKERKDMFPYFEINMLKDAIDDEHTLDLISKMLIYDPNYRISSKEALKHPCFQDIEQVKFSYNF

[7] = biological target: Protein kinase 7 (PK7), Plasmodium falciparum 3D7 (PF3D7_0213400) (UniProt Q7YTF7); test: inhibition of Plasmodium PK7 catalytic activity – biochemical, TCAMS antimalarial set, Kinase-Glo luminescence (AID 1159587); settings: recombinant PfPK7, Kinase-Glo ATP depletion luminescence
Protein kinase 7 (PK7), Plasmodium falciparum 3D7 (PF3D7_0213400), sequence (Q7YTF7 1-343): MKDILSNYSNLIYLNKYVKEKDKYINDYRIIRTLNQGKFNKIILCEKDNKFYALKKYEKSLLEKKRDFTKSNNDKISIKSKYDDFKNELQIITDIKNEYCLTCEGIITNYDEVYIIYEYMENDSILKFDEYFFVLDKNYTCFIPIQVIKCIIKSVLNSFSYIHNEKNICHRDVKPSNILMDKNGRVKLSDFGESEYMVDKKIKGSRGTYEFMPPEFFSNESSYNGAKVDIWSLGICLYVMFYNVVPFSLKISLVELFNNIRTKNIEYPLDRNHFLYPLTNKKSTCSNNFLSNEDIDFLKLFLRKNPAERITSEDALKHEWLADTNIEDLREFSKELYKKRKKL

[8] = biological target: Calcium-dependent protein kinase 4 (Plasmodium falciparum (isolate 3D7)) (UniProt Q8IBS5); test: PfCDPK4 kinase inhibitors, biochemical, TCAMS library (AID 1159588; cut-off not given, nearly all actives have IC50 up to about 0.91 µM); settings: recombinant PfCDPK4, Kinase-Glo ATP depletion luminescence
Calcium-dependent protein kinase 4 (Plasmodium falciparum (isolate 3D7)), sequence (Q8IBS5 whole entry, looked up): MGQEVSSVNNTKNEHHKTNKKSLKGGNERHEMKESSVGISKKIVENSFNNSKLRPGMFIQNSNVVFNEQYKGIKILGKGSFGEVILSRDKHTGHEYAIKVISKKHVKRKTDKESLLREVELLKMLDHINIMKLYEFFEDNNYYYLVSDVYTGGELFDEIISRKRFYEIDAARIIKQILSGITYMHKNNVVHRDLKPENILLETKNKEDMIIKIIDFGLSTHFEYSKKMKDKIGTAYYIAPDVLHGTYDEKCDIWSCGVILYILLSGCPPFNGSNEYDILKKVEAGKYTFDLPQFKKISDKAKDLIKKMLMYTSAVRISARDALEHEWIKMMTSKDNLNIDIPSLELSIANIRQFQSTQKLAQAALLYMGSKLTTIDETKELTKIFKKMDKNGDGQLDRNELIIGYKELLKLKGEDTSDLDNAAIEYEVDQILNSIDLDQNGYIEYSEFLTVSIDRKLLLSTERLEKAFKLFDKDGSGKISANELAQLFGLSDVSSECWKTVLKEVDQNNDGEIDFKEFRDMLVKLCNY

Compound | growth inhibition [1] | inhibition [2] | inhibition [3] | growth inhibition [4] | outcome [5] | outcome [6] | outcome [7] | outcome [8]
CS(=O)(=O)c1ccc2c(c1)CCN(CCC1CCC(NC(=O)c3cc4cccc(Br)c4[nH]3)CC1)CC2 (stereo not given) | 7% | 27% | -8% | 92% (active) | inactive | inactive | inactive | inactive
CNC(=O)NC1CCN(Cc2c(-c3cccs3)nc3ccccc3c2C(=O)N[C@@H](C)C2CCCCC2)CC1 | 97% (active) | 5% | 1% | 99% (active) | inactive | inactive | inactive | inactive
C[C@@H]1CN(c2ccnc3ccc(Sc4ccc(Oc5ccccc5)cc4)cc23)C[C@H](C)N1 | 99% (active) | 33% | 7% | 100% (active) | inactive | inactive | inactive | inactive
O=S(=O)(NCCN1CCCC1)c1ccc(-c2ccc(CNCc3ccc(F)cc3)cc2)cc1 | 44% | 42% | 4% | 94% (active) | inactive | inactive | inactive | inactive
COc1ccccc1Cn1ccnc1SCC(=O)Nc1cc(C(F)(F)F)ccc1Cl | 97% (active) | 12% | 1% | 96% (active) | inactive | inactive | inactive | inactive
COCCN(C)c1ccc(C(=O)Nc2ccccc2)cc1NS(=O)(=O)Cc1ccccc1 | 47% | 2% | -5% | 92% (active) | inactive | inactive | inactive | inactive
COc1ccc(Nc2ccnc3cc(-c4ccccn4)ccc23)cc1OC | 26% | 14% | 1% | 91% (active) | inactive | inactive | inactive | inactive
Cc1cccc2[nH]c(-c3ccc(-c4cccc(CNCCNC(=O)c5ccnn5C)c4)cc3)nc12 | 92% (active) | 17% | -4% | 100% (active) | inactive | inactive | inactive | inactive
O=S(=O)(NCCN1CCCC1)c1ccc(-c2ccc(CNC3Cc4ccccc4C3)cc2)s1 | 97% (active) | 47% | -2% | 100% (active) | inactive | inactive | inactive | inactive
COc1cc(NC(=O)CCCCCCCN2CCN(C)CC2)c2ncccc2c1 | 83% (active) | 2% | 1% | 95% (active) | inactive | inactive | inactive | inactive
CN(c1ccccc1C(=O)Nc1ccccc1Oc1ccccc1)S(=O)(=O)c1ccccc1 | 80% (active) | 2% | -2% | 90% (active) | inactive | inactive | inactive | inactive
Cn1ccc(C(=O)Nc2ccc3c(c2)CN(Cc2ccc(N4CCCC4)o2)CCC3)n1 | 72% (active) | 19% | 4% | 80% (active) | inactive | inactive | inactive | inactive
CC(Cc1ccc(NC(=O)COc2ccc(CC(C)NCCc3cccc(Cl)c3)cc2)cc1)NCCc1cccc(Cl)c1 (stereo not given) | 98% (active) | 100% (active) | 4% | 105% (active) | inactive | inactive | inactive | inactive
Oc1c(CN2CCC(Cc3ccccc3)CC2)cc(Cl)c2cccnc12 | 94% (active) | 49% | 4% | 96% (active) | inactive | inactive | inactive | inactive
Cc1ccccc1C1CCN(C2CCC(NC(=O)/C=C/c3c(F)ccc(F)c3F)CC2)CC1 (stereo not given) | 33% | 37% | 1% | 82% (active) | inactive | inactive | inactive | inactive
C#CCN(Cc1ccc2nc(N)[nH]c(=O)c2c1)c1ccc(C(=O)N[C@@H](CCC(=O)O)C(=O)O)cc1 | 96% (active) | 45% | 3% | 95% (active) | inactive | inactive | inactive | inactive
CCc1cn(C)c2c(N3CCCC3=O)cc(C(=O)N[C@@H](Cc3ccccc3)[C@H](O)CNC(C)(C)CCCC(C)C)cc12 | 98% (active) | 15% | -4% | 97% (active) | inactive | inactive | inactive | inactive
Cc1cccc(-c2ccc(NC(=O)C3CCN(Cc4cccc(O)c4)CC3)cc2)c1 | 64% (active) | 21% | 0% | 92% (active) | inactive | inactive | inactive | inactive
Cc1cccc2[nH]c(-c3ccc(-c4ccc(CNCc5ccc(S(C)(=O)=O)cc5)cc4)cc3)nc12 | 38% | 19% | -1% | 93% (active) | inactive | inactive | inactive | inactive
Cc1cc(N2CCOCC2)nc(Nc2ccc(NC(=O)Nc3ccc(F)cc3)cc2)n1 | 34% | 35% | -2% | 101% (active) | inactive | inactive | inactive | inactive

Compound | growth inhibition [1] | inhibition [2] | inhibition [3] | growth inhibition [4] | outcome [5] | outcome [6] | outcome [7] | outcome [8]
O=C(/C=C/c1ccc(Cl)c(Cl)c1)NCCCCCN1CCCN(C(=O)Nc2ccc(Cl)cc2)CC1 | -5% | 21% | -5% | 100% (active) | inactive | inactive | inactive | inactive
COc1ccccc1-c1cccc2c(NC(=O)Nc3ccc4nccc(N5CCN(C)CC5)c4c3)ccnc12 | 34% | 3% | 5% | 94% (active) | inactive | inactive | inactive | inactive
CC(=O)c1cccc2[nH]c(C(=O)NC3CCC(CCN4CCc5ccc(C#N)cc5C4)CC3)cc12 (stereo not given) | 0% | 12% | 1% | 96% (active) | inactive | inactive | inactive | inactive
Fc1ccc2nc(Nc3nc(-c4ccccn4)cs3)sc2c1 | 100% (active) | 42% | 3% | 102% (active) | inactive | inactive | inactive | inactive
O=C(/C=C/c1ccc(Cl)c(Cl)c1)NCCCCCN1CCC(c2c[nH]c3c(-c4ccccc4)cccc23)CC1 | 40% | 74% (active) | -2% | 99% (active) | inactive | inactive | inactive | inactive
O=C1CCCN1CCCNCc1ccc(-c2cccc(-c3nc4ccc(F)cc4[nH]3)c2)cc1 | 8% | 12% | -1% | 101% (active) | inactive | inactive | inactive | inactive
COc1cc(OC)cc(-c2nn(-c3ccc([N+](=O)[O-])cc3Cl)c(=S)n2Cc2ccco2)c1 | 100% (active) | 15% | 2% | 101% (active) | inactive | inactive | inactive | inactive
COc1cc(NC(=O)N2CCc3ccc(OCCC4CCCN4C)cc32)cc(C(F)(F)F)c1 (stereo not given) | 42% | 5% | 3% | 101% (active) | inactive | inactive | inactive | inactive
NC(N)=Nc1ccc(CCc2ccc(N=C(N)N)cc2)cc1 | 95% (active) | 57% (active) | -1% | 96% (active) | inactive | inactive | inactive | inactive
CCc1cn2c3c(cc(C(=O)N[C@@H](Cc4cccc(Cl)c4)[C@H](O)CNC4CCOCC4)cc13)N(C)S(=O)(=O)CC2 | 98% (active) | 2% | -1% | 98% (active) | inactive | inactive | inactive | inactive
O=C(Nc1cccc(F)c1)N(Cc1ccc(-c2cccc(CN3CCNCC3)c2)cc1)C1CCN(Cc2ccccc2)CC1 | 54% (active) | 13% | -1% | 97% (active) | inactive | inactive | inactive | inactive
Fc1ccc(Nc2ccnc3cc(-c4cccc(CNCCN5CCOCC5)c4)ccc23)c(Cl)c1 | 99% (active) | 26% | -1% | 100% (active) | inactive | inactive | inactive | inactive
CN1CCCC(CN2CCN(Cc3cccc(-c4ccc(-c5nc6ccccc6[nH]5)s4)c3)CC2)C1 (stereo not given) | 99% (active) | 52% (active) | -6% | 99% (active) | inactive | inactive | inactive | inactive
Cc1cc(N[C@@H](CC(C)C)C(=O)NCCOc2ccccc2)nc(NCCc2ccc(F)cc2)n1 | 54% (active) | 25% | 1% | 95% (active) | inactive | inactive | inactive | inactive
Cc1ccc(Nc2nc(NN=Cc3cc4c(cc3Br)OCO4)nc(Nc3ccc([N+](=O)[O-])cc3)n2)cc1C | 89% (active) | 23% | -2% | 100% (active) | inactive | inactive | inactive | inactive
CCC(CC)N1C(=O)C(c2ccccc2)(c2ccccc2)N=C1N | 61% (active) | 14% | -7% | 96% (active) | inactive | inactive | inactive | inactive
CCN(Cc1ccc(-c2ccc(C(F)(F)F)cc2)cc1)C(=O)Cn1c(SCc2cccc(F)c2F)cc(=O)c2cc(CN3CCCCC3)ccc21 | 50% (active) | 95% (active) | 2% | 101% (active) | inactive | inactive | inactive | inactive
O=C(c1ccc(Cl)cc1Cl)N1CCCC(C(F)(F)F)C1 (stereo not given) | 47% | 6% | 3% | 95% (active) | inactive | inactive | inactive | inactive
COc1ccc2nccc(N3CCC(NCCNCc4ccc5c(n4)NC(=O)CS5)C3)c2n1 (stereo not given) | 5% | -4% | -4% | 100% (active) | inactive | inactive | inactive | inactive
CN(CCCNCc1cccc2ccccc12)CCCNCc1cccc2ccccc12 | 94% (active) | 93% (active) | -3% | 100% (active) | inactive | inactive | inactive | inactive
